3T3 cytotox – kills NIH 3T3 cells | Potency, µM (highest dose often 96.7 µM), for the others: at the highest dose activity change, negative = cytotoxicity, usual class: inhibitors | NIH 3T3 viability, CellTiter-Glo ATP luminescence, 48-72 h | 94,000 compounds, 4.3% hits | AID 1345082; further: nearly all actives have a fitted effect of over 55% in size
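Mouse fibroblast NIH 3T3 cells, 400 per well, received compound via pintool and were incubated for 48 or 72 hr prior to CellTiter-Glo ATP luminescence measurement.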
GPT2 inhibitor – inhibitors of human GPT2 alanine aminotransferase; Potency, µM (doses to about 57.7 µM), inactives show at the highest dose activity change, negative = inhibition, usual class: inhibitors; Q8TD30; 100,000 compounds, 0.25% hits; Recombinant GPT2, coupled pyruvate oxidase/HRP Amplex Red fluorescence; AID 1671188; further: nearly all actives have a fitted effect of over 60% in size
Target sequence (Q8TD30 whole entry, looked up): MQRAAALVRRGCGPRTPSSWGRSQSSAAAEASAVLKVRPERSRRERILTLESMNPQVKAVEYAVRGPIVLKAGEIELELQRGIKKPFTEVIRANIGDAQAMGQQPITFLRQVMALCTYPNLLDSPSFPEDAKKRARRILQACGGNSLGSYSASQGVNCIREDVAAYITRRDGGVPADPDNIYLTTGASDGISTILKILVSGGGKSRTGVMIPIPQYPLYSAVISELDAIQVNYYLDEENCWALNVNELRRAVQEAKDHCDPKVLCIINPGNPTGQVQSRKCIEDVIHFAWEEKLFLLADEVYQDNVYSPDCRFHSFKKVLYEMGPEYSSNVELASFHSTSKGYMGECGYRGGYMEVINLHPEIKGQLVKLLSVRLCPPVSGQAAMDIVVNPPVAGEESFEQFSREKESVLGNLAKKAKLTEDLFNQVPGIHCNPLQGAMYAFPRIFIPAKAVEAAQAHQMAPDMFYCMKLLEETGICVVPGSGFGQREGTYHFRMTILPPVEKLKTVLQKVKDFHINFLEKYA
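Fluorescence read-out: pyruvate from GPT2 turnover coupled to pyruvate oxidase, HRP and Amplex Red (0.2mM ThPP, 0.2U/mL PO and HRP, 50uM Amplex final). Substrates 250uM a-KG, 2mM L-alanine; enzyme 10ng/uL; 30 min RT.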
Luciferase inh – inhibitors of firefly (Photinus pyralis) luciferase. P08659. purified P. pyralis luciferase, luminescence, biochemical. Potency, µM (titrated, usually from 115 µM), actives largely listed as inhibitors. 76,000 compounds, 2.5% hits. AID 1347043; further: nearly all actives have a fitted effect of over 65% in size
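Purified P. pyralis luciferase (10nM final) in 50mM Tris acetate pH 7.5, 10mM Mg acetate, 0.01% Tween-20, 0.05% BSA with 10uM D-luciferin and 10uM ATP. Compounds titrated qHTS. Luminescence imaged on CCD.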
HEK cytotox – kills HEK 293 cells | HEK 293 viability, ATP luminescence (CellTiter-Glo), 48-72 h | Potency, µM (series often up to 115 µM), inactives show top-dose activity change, negative = cytotoxicity, most hits filed as inhibitors | 94,000 compounds, 6.6% hits | AID 1345083; further: nearly all actives have a fitted effect of over 60% in size
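Read-out: CellTiter-Glo ATP luminescence. Cells: HEK 293, 250 cells/well. Exposure: 48 or 72 hr, 37 degree Celsius.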
NPR1 antag – antagonists of human natriuretic peptide receptor Npr1; HEK293 hNpr1 GloSensor cGMP, ANP-stimulated luminescence; Potency, µM (highest dose often 46.3 µM), for inactives: top-dose activity change, negative = inhibition, usual class: inhibitors; 76,000 compounds, 1.6% hits; calls by dose curve; further: nearly all actives have a fitted effect of over 60% in size
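HEK293 cells stably expressing human Npr1 and cGMP GloSensor pGS-40F, loaded 2 h with 2% GloSensor reagent, given compound 30 min at room temperature. Luminescence read before and 20 min after 0.1 nM hNppA.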
Numbers without * were called inactive; [ ] = another dose, or the depositor's remark. In the library only some 10% were active in any assay of this set; here they are far more common. Unless noted, the call rests on the fitted dose curve; in most records, active means well fitted curve in the direction sought with a large enough effect; inconclusive means small, poorly fitted or top-dose-only effect, or another doubt; inactive means no such curve, though single readings can be large; an effect the other way counts as inactive or inconclusive. On the % scale 0 is the no-effect control and ±100 the full control effect; potency means the concentration at half of the fitted maximal effect.

How did CN1CCN(c2ccc(-c3cc4c(ccn4C)c(C(=O)NCc4cccnc4)n3)cc2)CC1 do in these assays?
3T3 cytotox: inconclusive; GPT2 inhibitor: 1.7%; Luciferase inh: inconclusive; HEK cytotox: 28.2µM*; NPR1 antag: -3.7%

Results for Cc1ccc(CN2CCC3(CCCO3)CCC2=O)c2ccccc12 (stereo unspecified) ?
3T3 cytotox: -19.9%; GPT2 inhibitor: -4.2%; Luciferase inh: inactive; HEK cytotox: inconclusive; NPR1 antag: 0.1%

How did COc1cccc([S+](=O)([O-])N2CCN(C(=O)c3nc4cccnc4n(C4CC4)c3=O)CC2)c1 do in these assays?
3T3 cytotox: -26.5%; GPT2 inhibitor: -0.7%; HEK cytotox: inactive

How did CCCNC(=O)N1CCN2C(=O)c3cc(-c4ccccc4F)ccc3NC(=O)[C@@H]2C1 do in these assays?
3T3 cytotox: inconclusive; GPT2 inhibitor: inactive; Luciferase inh: inactive; HEK cytotox: 100µM*; NPR1 antag: -1.8%[70.6 µM]

How did Cc1ccccc1-c1[nH]nc2ncc(-c3ccnn3C)nc12 do in these assays?
3T3 cytotox: inconclusive; GPT2 inhibitor: -9.4%[88.5 µM]; Luciferase inh: inactive; HEK cytotox: -14.8%[230 µM]; NPR1 antag: 4.1%[70.6 µM]

What do the screens show for `O=C(NCCc1ccccc1)c1cn2cc(-c3ccccc3)sc2n1`?
3T3 cytotox: inconclusive; GPT2 inhibitor: 2.2%; HEK cytotox: inconclusive

What do the screens show for `COc1cccc(-c2ccc(NC(=O)C3CCCN(Cc4cc(C(C)C)n[nH]4)C3)cc2)c1` (stereo unspecified)?
3T3 cytotox: 39.8µM*; GPT2 inhibitor: -4.1%; Luciferase inh: inactive; HEK cytotox: 22.4µM*; NPR1 antag: inconclusive

What do the screens show for `O=C1NCCCCCCN(Cc2ccncc2)[C@@H]2CN(C(=O)C3CCCCC3)CC[C@@H]12`?
3T3 cytotox: inconclusive; GPT2 inhibitor: inactive; Luciferase inh: inactive; HEK cytotox: 44.7µM*; NPR1 antag: 5.0%

How did CC(CCc1ccccc1)NC(=O)c1ccc2nccn2c1 (stereo unspecified) do in these assays?
3T3 cytotox: inconclusive; GPT2 inhibitor: -11.0%[88.5 µM]; Luciferase inh: inactive; HEK cytotox: -20.5%[172 µM]; NPR1 antag: -8.0%[70.6 µM]

What do the screens show for `CCc1ccc(CNC(=O)c2nnn3cc(C)[nH]c(=O)c23)cc1`?
3T3 cytotox: 35.5µM*; GPT2 inhibitor: inactive; Luciferase inh: inactive; HEK cytotox: -28.6%; NPR1 antag: -29.9%

Results for COc1cccc(-c2ccc(CN3CCCC(NC(=O)c4ccccc4C)C3)cc2)c1 (stereo unspecified) ?
3T3 cytotox: 39.8µM*; GPT2 inhibitor: inactive; HEK cytotox: 22.4µM*

What do the screens show for `COc1ccc(Cl)cc1-c1ccc2c(c1)C(=O)N1CCN(C(=O)CN)C[C@H]1C(=O)N2`?
3T3 cytotox: 100µM*; GPT2 inhibitor: -16.5%[88.5 µM]; Luciferase inh: inactive; HEK cytotox: inconclusive; NPR1 antag: 2.8%[70.6 µM]

How did Cc1ccc(-c2nc(CC(=O)Nc3ccc4c(c3)C(=O)N3CCC[C@H]3C(=O)N4)cs2)cc1 do in these assays?
3T3 cytotox: inconclusive; GPT2 inhibitor: -5.0%; Luciferase inh: inconclusive; HEK cytotox: inconclusive; NPR1 antag: 1.2%

Results for C[C@H]1CCCN1C(=O)c1nnc(CNc2ccc(C(=O)O)cc2)n1-c1ccccc1 ?
3T3 cytotox: inconclusive; GPT2 inhibitor: -7.6%[88.5 µM]; Luciferase inh: inactive; HEK cytotox: -12.5%[172 µM]; NPR1 antag: -0.1%[70.6 µM]

Results for Cc1ccc(NC(=O)N2CCC3(CC2)C(=O)N(CC(=O)N2CCCC2)CN3c2ccccc2)cc1 ?
3T3 cytotox: inconclusive; GPT2 inhibitor: -9.8%; Luciferase inh: 8.91µM*; HEK cytotox: inconclusive; NPR1 antag: -2.6%

What do the screens show for `Cc1noc(C)c1-c1cc2c(cc(C)n2CCN(C)C)c(Nc2ccncn2)n1`?
3T3 cytotox: 25.1µM*; GPT2 inhibitor: -5.6%[88.5 µM]; Luciferase inh: inactive; HEK cytotox: 100µM*; NPR1 antag: -20.1%[70.6 µM]

What do the screens show for `CCN(CC)C(=O)C(C)[C@@H]1CC[C@@]2(C)CC[C@H](NC(=O)c3ccccc3)[C@@H](C)[C@@H]2[C@H]1O` (stereo partly specified)?
3T3 cytotox: -18.2%[138 µM]; GPT2 inhibitor: 3.9%[88.5 µM]; Luciferase inh: inactive; HEK cytotox: -16.7%[172 µM]; NPR1 antag: -24.6%[70.6 µM]

What do the screens show for `CN(C)CCOCC1(C)COc2ccc(C(=O)Nc3cccc(N(C)C)c3)cc2N1` (stereo unspecified)?
3T3 cytotox: inconclusive; GPT2 inhibitor: 4.0%[88.5 µM]; Luciferase inh: inconclusive; HEK cytotox: inconclusive; NPR1 antag: 0.7%[70.6 µM]

How did CC(C)(C)c1ccc(-c2cc(C[C@H]3CNCC[C@H]3CC(=O)NC3CCCCC3)no2)cc1 do in these assays?
3T3 cytotox: 20µM*; GPT2 inhibitor: -0.6%; Luciferase inh: inactive; HEK cytotox: 12.6µM*; NPR1 antag: -11.9%

What do the screens show for `COCCC(=O)N1CCc2c(n(Cc3ccc(OC)cc3)n(Cc3ccccc3)c2=O)C1`?
3T3 cytotox: inconclusive; GPT2 inhibitor: inactive; Luciferase inh: inactive; HEK cytotox: inactive; NPR1 antag: 4.3%[70.6 µM]

What do the screens show for `Cc1ccccc1C(=O)N1CCC(n2cc(-c3nc(-c4ccccc4)no3)nn2)C1` (stereo unspecified)?
3T3 cytotox: inconclusive; GPT2 inhibitor: inactive; Luciferase inh: inconclusive; HEK cytotox: inconclusive; NPR1 antag: 7.94µM*

Results for COCc1ccc2c(c1)c(OC(C)(C)C(=O)NCCN(C)C)nn2Cc1ccccc1 ?
3T3 cytotox: 89.1µM*; GPT2 inhibitor: inactive; Luciferase inh: inactive; HEK cytotox: -26.6%[172 µM]; NPR1 antag: -2.9%[70.6 µM]

What do the screens show for `O=C(Nc1ccc(F)cc1)c1ccc2oc(-c3ccnc(Cl)c3)nc2c1`?
3T3 cytotox: inconclusive; GPT2 inhibitor: inactive; HEK cytotox: inconclusive

How did CN1CCOc2c(C(=O)NCCc3cnc[nH]3)cc(-c3ccccc3)cc21 do in these assays?
3T3 cytotox: 79.4µM*; GPT2 inhibitor: -2.0%[88.5 µM]; Luciferase inh: inactive; HEK cytotox: inconclusive; NPR1 antag: -0.4%[70.6 µM]

How did COc1cccc(-c2cc3c(=O)n(CCNC(=O)Cc4ccc(F)cc4)ccn3n2)c1 do in these assays?
3T3 cytotox: -10.1%; GPT2 inhibitor: inactive; Luciferase inh: 7.94µM*; HEK cytotox: -9.7%; NPR1 antag: inconclusive

Results for Cc1noc(C)c1-c1ccc2c(n1)CN(Cc1ccc(C(F)(F)F)cc1)C(=O)CO2 ?
3T3 cytotox: inconclusive; GPT2 inhibitor: inactive; Luciferase inh: inactive; HEK cytotox: inconclusive; NPR1 antag: -23.5%[70.6 µM]

Results for COCCNC(=O)c1cn2cc(-c3ccccc3)sc2n1 ?
3T3 cytotox: -22.5%[138 µM]; GPT2 inhibitor: inactive; HEK cytotox: -14.0%[172 µM]
